This excerpt belongs to a sample that is enriched for hits.
GBA enhancer: increases beta-glucosidase activity in Gaucher fibroblasts. P04062. L444P Gaucher fibroblasts, 4-MU-glucoside fluorescence, 3 days. activation, % at 10 µM. 0.44% of 30,000 active. AID 784; in the data active = activation above about 65%;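 also: 0% = vehicle wells and 100% = positive control wells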
Target sequence (P04062 whole entry L483P): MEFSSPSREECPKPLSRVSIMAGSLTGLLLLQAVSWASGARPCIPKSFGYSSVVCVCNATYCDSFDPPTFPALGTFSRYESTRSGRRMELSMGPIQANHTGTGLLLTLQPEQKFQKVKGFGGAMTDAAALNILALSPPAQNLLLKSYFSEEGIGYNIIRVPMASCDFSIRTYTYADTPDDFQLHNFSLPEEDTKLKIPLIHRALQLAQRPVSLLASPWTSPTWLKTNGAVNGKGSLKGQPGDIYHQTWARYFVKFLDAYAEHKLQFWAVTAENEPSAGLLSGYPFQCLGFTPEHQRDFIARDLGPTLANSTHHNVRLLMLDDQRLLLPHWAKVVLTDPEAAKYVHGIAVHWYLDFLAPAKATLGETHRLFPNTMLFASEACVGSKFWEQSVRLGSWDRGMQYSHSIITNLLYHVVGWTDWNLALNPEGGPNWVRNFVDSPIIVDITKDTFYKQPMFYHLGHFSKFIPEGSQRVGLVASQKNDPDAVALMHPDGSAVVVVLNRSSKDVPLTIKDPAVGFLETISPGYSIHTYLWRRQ
An asterisk follows results filed as active.

What do the screens show for `CCCCn1c2nc3ccccc3nc2c2c(=O)n(C(C)CC)cnc21` (stereo unspecified)?
GBA enhancer: 33.8

What do the screens show for `O=C(CSc1nc2ccccc2c(=O)[nH]1)Nc1ccc(S(=O)(=O)N2CCCC2)cc1`?
GBA enhancer: -2.0

What do the screens show for `O=C(NCCC1=CCCCC1)C1CCCN(c2nc3ccccc3o2)C1` (stereo unspecified)?
GBA enhancer: 0.6

Results for O=c1oc2ccccc2cc1C1=Nn2c(nnc2-c2cccnc2)SC1 ?
GBA enhancer: -8.8

Results for S=c1[nH]nc(Cc2ccccc2)n1Cc1ccco1 ?
GBA enhancer: 100.5*

What do the screens show for `C=CCn1c(-c2cc(OC)c(OC)c(OC)c2)n[nH]c1=S`?
GBA enhancer: -6.6

What do the screens show for `COc1ccc(S(=O)(=O)N(CC(=O)NCC2CCCO2)c2ccccc2)cc1OC` (stereo unspecified)?
GBA enhancer: 74.6*

Results for COc1ccc(S(=O)(=O)N(CC(=O)N2CCN(C)CC2)c2ccccc2)cc1OC ?
GBA enhancer: -47.9

How did COc1ccc(N2CCN(CCNC(=O)c3cccn4c(=O)c5ccc(Cl)cc5nc34)CC2)cc1 do in these assays?
GBA enhancer: -67.8

Results for CCn1c(N)c(C(=O)NCCCOC)sc1=S ?
GBA enhancer: 4.7

What do the screens show for `Cc1ccccc1CS(=O)(=O)Cc1ccc(C(=O)NCCCN2CCOCC2)o1`?
GBA enhancer: 23.1

How did COC(=O)CSc1nnc(-c2ccco2)n1Cc1ccco1 do in these assays?
GBA enhancer: -2.5

What do the screens show for `CCc1nnc(NC(=O)Cc2ccc(OCc3c(C)noc3C)cc2)s1`?
GBA enhancer: -9.5

How did O=C(c1ccc(F)cc1)N1CCN(Cc2ccccc2Br)CC1 do in these assays?
GBA enhancer: -17.3

Results for COc1ccc(-c2nn(C)c(=O)c3ccccc23)cc1CNC(=O)CN1CCOCC1 ?
GBA enhancer: -11.8

How did COc1ccc(OC)c(C2/C(=C(\O)c3c(C)nc4ccccn34)C(=O)C(=O)N2CCCN(C)C)c1 (stereo unspecified) do in these assays?
GBA enhancer: -8.0

Results for O=C(OCC1COc2ccccc2O1)c1c(F)cccc1F (stereo unspecified) ?
GBA enhancer: -18.5

How did Cc1nc2ccccc2nc1OCC(=O)Nc1cc(C(F)(F)F)ccc1N1CCOCC1 do in these assays?
GBA enhancer: -9.6

Results for CC1CCC(C(=O)NC(C(=O)NCCCN2CCOCC2)C(C)C)CC1 (stereo unspecified) ?
GBA enhancer: 68.4*

What do the screens show for `Cc1cc(Cl)ccc1OC(C)C(=O)Nc1ccccc1N1CCOCC1` (stereo unspecified)?
GBA enhancer: -28.1

What do the screens show for `Cc1ccc(S(=O)(=O)Nc2cccc3ncccc23)s1`?
GBA enhancer: -15.7

Results for Cc1nc2c(cnn2-c2ccc(Cl)cc2)c(=O)n1-c1ccc2c(c1)OCCO2 ?
GBA enhancer: -18.8

What do the screens show for `COC(=O)c1cn(C(=O)c2ccc(Br)o2)c2ccccc12`?
GBA enhancer: -14.6

What do the screens show for `COC(=O)c1ccc(NC(=O)CN2CCN(S(=O)(=O)c3cc(Cl)ccc3OC)CC2)cc1`?
GBA enhancer: -18.1

How did CCOC(=O)c1c(C)oc2cc(Br)c(OC(=O)N3CCOCC3)cc12 do in these assays?
GBA enhancer: -8.8

How did CC(C)(C)c1nnc2sc(SCC(=O)c3cccs3)nn2c1=O do in these assays?
GBA enhancer: 5.3

Results for CCN1CCN(CCCNC(=O)c2cc3cc4ccc(OC)cc4nc3o2)CC1 ?
GBA enhancer: 93.7*

How did Cc1ccc(-c2nnn(CC(=O)Nc3ccccc3N3CCOCC3)n2)cc1 do in these assays?
GBA enhancer: -17.8

How did CC1=C(C(=O)Nc2cccnc2)C(c2ccccn2)n2nnnc2N1 (stereo unspecified) do in these assays?
GBA enhancer: 27.4

Results for O=c1cc(-c2c(F)c(F)c(F)c(F)c2F)oc2c(F)c(F)c(F)c(F)c12 ?
GBA enhancer: -81.7

Results for O=C(Nc1ccccc1N1CCOCC1)c1ccc2ccccc2n1 ?
GBA enhancer: 19.8

How did Fc1ccc(-c2nnc(CN3CCC(c4nc5ccccc5s4)CC3)o2)cc1 do in these assays?
GBA enhancer: -12.8

Results for CCN=C1SC(CC(=O)Nc2ccccc2)C(=O)N1CC (stereo unspecified) ?
GBA enhancer: 5.8

What do the screens show for `COc1ccc2cc3cc(C(=O)NCCCN4CCOCC4)oc3nc2c1`?
GBA enhancer: 10.8

Results for CCOc1ccccc1C1C(C(=O)Nc2ccccc2OC)=C(C)Nc2nnnn21 (stereo unspecified) ?
GBA enhancer: 152.5*

Results for O=C(CC1Sc2ccccc2NC1=O)Nc1cccc(-c2nnc3n2CCCCC3)c1 (stereo unspecified) ?
GBA enhancer: -1.8

What do the screens show for `CC(=O)NC1(c2ccccc2)CCN(c2nc(C)cc(C)n2)CC1`?
GBA enhancer: -30.7

What do the screens show for `CC1Cc2cc(/C(O)=C3/C(=O)C(=O)N(CCCN(C)C)C3c3ccncc3)ccc2O1` (stereo unspecified)?
GBA enhancer: 2.8

What do the screens show for `COc1ccc(-c2c3c(=O)n(C)c(=O)n(C)c3cn2C2CCCCC2)cc1`?
GBA enhancer: -4.0

Results for CC(C)(C)NC(=O)CSc1nnc(-c2ccco2)n1Cc1ccco1 ?
GBA enhancer: 78.3*

What do the screens show for `CC(C)(C)NC(=O)CSc1nncn1NCc1ccccc1`?
GBA enhancer: 67.8*

Results for Cc1ccc(C)c(NC(=O)C2CC(O)CN2C(=O)OC(C)(C)C)c1 (stereo unspecified) ?
GBA enhancer: 71.8*

Results for CCC(C)Oc1cccc(C(=O)Nc2ccccc2N2CCOCC2)c1 (stereo unspecified) ?
GBA enhancer: -1.7

What do the screens show for `O=S(=O)(NC1c2cccc3cccc(c23)C1N1CCNCC1)c1ccccc1` (stereo unspecified)?
GBA enhancer: 74.1*

How did CCN1CCCC1CNC(=O)C(NC(=O)C1CCC(C)CC1)C(C)C (stereo unspecified) do in these assays?
GBA enhancer: -7.3

Results for O=C(CSc1nccc2ccccc12)N1CCN(Cc2ccc3c(c2)OCO3)CC1 ?
GBA enhancer: -7.5

What do the screens show for `CCN1CCN(CCCNC(=O)C(NC(=O)C2CCC(C)CC2)C(C)C)CC1` (stereo unspecified)?
GBA enhancer: 12.0

What do the screens show for `CCOC(=O)c1ccc(S(=O)(=O)N2CCN(CC(=O)NC(=O)NC3CCCCC3)CC2)cc1`?
GBA enhancer: -15.9

How did COCCN(C(=O)Cn1nnc2ccccc21)C(C(=O)NC1CCCC1)c1cc(OC)ccc1OC (stereo unspecified) do in these assays?
GBA enhancer: 12.5

Results for Cc1cccc(CN2CCN(CC(=O)O)C2=O)c1 ?
GBA enhancer: 12.4

What do the screens show for `O=C(CCC(=O)N(Cc1ccco1)C(C(=O)NC1CCCC1)c1ccncc1)Nc1cccnc1` (stereo unspecified)?
GBA enhancer: 13.9

What do the screens show for `COc1cccc(-n2c(SCC(=O)OC(C)C)nnc2-c2cccnc2)c1`?
GBA enhancer: -40.9

Results for CC(C)OC(=O)CSc1nnc(-c2cccnc2)n1N ?
GBA enhancer: 67.3*

What do the screens show for `COc1ccccc1NC(=O)C1=C(C)Nc2ncnn2C1c1ccccc1C` (stereo unspecified)?
GBA enhancer: -28.2

Results for CCN1CCN(c2ccc(-n3c(C)nc4c(cnn4-c4ccccc4Cl)c3=O)cc2)CC1 ?
GBA enhancer: -20.3

Results for CCN(CC)C(=O)CSc1nnc(-c2ccco2)n1Cc1ccco1 ?
GBA enhancer: -7.6

Results for COc1ccc(Cl)c(N2CCN(CCCNC(=O)Nc3ccc(C)cc3)CC2)c1 ?
GBA enhancer: -149.0

What do the screens show for `CCOC(=O)c1ccc(NC(=O)CSC2=NC(=O)C(CC)C(=O)N2)cc1` (stereo unspecified)?
GBA enhancer: 145.1*

How did CCCCN(CC)CCCNC(=O)c1cc2cc3ccc(OC)cc3nc2o1 do in these assays?
GBA enhancer: 123.2*
